Rows were chosen to be rich in hits. Some 5.7% of all compounds tested hit in one or more screens of this group.
GLP-1R inv ag: acts as inverse agonist at human GLP-1 receptor; P43220; HEK293 GLP-1R CRE-luciferase, luminescence, 24 h; GLP-1R form is constitutively active; Potency, µM (highest dose often 38.3 µM), most hits filed as inhibitors; hit rate 1.6% among 410,000; AID 624417; further: nearly all actives have a fitted effect of over 55% in size
Target sequence (P43220 whole entry, looked up): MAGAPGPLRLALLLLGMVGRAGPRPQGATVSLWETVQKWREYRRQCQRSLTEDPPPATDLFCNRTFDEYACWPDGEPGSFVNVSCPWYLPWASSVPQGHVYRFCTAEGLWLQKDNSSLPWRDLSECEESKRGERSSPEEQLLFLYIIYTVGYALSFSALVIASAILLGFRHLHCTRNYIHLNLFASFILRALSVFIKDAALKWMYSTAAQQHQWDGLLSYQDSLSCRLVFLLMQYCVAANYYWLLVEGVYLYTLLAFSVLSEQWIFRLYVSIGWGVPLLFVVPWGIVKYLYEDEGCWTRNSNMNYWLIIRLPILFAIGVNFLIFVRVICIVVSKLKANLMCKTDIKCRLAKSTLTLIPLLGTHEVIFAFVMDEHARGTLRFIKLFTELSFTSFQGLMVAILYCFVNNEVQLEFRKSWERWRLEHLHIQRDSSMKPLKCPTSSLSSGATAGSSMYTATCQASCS
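HEK293 cells stably co-expressing a cAMP-responsive luciferase reporter and constitutively active GLP-1R were seeded, incubated 12 h, then exposed to compounds for 24 h at 37 C. Luminescence was read 12 min after detection reagent; inverse agonists lower signal.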
ClpP mod: qHTS Assay for Activators of ClpP. ATP-dependent Clp protease proteolytic subunit (Bacillus subtilis (strain 168)), P80244. purified B. subtilis ClpP, FRET peptide cleavage, 20 min. Potency, µM (top dose mostly 57.5 µM). hit rate 1.9% among 340,000. AID 651965, 2013; active means well fitted falling curve with a large enough effect; inconclusive means small, poorly fitted or top-dose-only effect; inactive means no such curve, though single readings can be large or run the other way; further: the source files actives as falling curves though it sought activators and does not explain the sign; nearly all actives have a fitted effect of over 65% in size
Target sequence (P80244 whole entry, looked up): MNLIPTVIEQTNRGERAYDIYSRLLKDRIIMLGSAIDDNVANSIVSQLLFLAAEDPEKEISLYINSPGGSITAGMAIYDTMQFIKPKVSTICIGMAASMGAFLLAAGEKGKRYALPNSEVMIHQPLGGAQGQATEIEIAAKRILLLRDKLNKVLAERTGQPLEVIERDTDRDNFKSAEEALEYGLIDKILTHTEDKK
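Buffer: 100 mM Tris/HCl pH8, 100 mM KCl, 0.05% low protease BSA, 2.5% glycerol, 0.01% Tween-20. ClpP 10 microg/mL final; 20 min RT; delta FRET normalized to ADEP and DMSO controls.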
D3 antag: blocks the human D3 dopamine receptor | D3R cells, DiscoveRx beta-arrestin luminescence, antagonist mode; hits give low values | AID 652054 | hit rate 2.5% among 360,000 | max response, negative = inhibition, % | P35462; in the data active means max response below about -50%; inconclusive means no clear call, values can overlap the other calls
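Cells expressing the human receptor were seeded at 1500 cells/well, incubated overnight at 37 degrees C in 5% CO2, then exposed to library compounds with dopamine controls for 90 minutes at 37 degrees C before luminescent detection.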
GLP-1R agonist: activates the human GLP-1 receptor | P43220 | HEK293 GLP-1R CRE-luciferase, luminescence, 4-6 h; cells express a hypersensitive GLP-1R form | Potency, µM (series often up to 45.6 µM), actives largely listed as activators | hit rate 0.007% among 380,000
DRD3 agonist: agonists of human D3 dopamine receptor | AID 652048 | max activation, % | hit rate 0.58% among 410,000 | D3R DiscoveRx beta-arrestin cells, luminescence, 90 min; in the data active means max activation above about 30%
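Agonist-mode cell screen: cells plated at 1500/well and incubated overnight at 37 °C, then exposed to library compounds for 90 min at 37 °C. Detection reagent was added for 30–60 min at room temperature, and luminescence was read.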
GLP1R cytotox: cytotoxicity in counter-screen for GLP-1R inverse agonists. HEK293 cAMP-luciferase reporter cells, luminescence, 24 h. hit rate 0.13% among 410,000. Potency, µM (top dose mostly 38.3 µM), usual class: inhibitors;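 further: loss of luciferase light is scored as toxicity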
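Seeding density was 200 cells/uL; after overnight-length (12 h) culture, 23 nL compounds went on for 24 h at 37 °C. Readout used a luciferase detection reagent, luminescence taken after 12 min at room temperature.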
Of the large screens only hits and unclear results are named; the others gave an inactive call. Unless noted, the call rests on the fitted dose curve; in most records, active means well fitted curve in the direction sought with a large enough effect; inconclusive means small, poorly fitted or top-dose-only effect, or another doubt; inactive means no such curve, though single readings can be large; an effect the other way counts as inactive or inconclusive.

COc1ccc2cc(C(=O)NCc3ccc4c(c3)CCN4C(=O)c3ccc(C)cc3)[nH]c2c1	none (no result: D3 antag, GLP-1R agonist)
Cc1[nH]c2ccccc2c1C(=O)CSc1nc2ncc(Cl)cc2[nH]1	D3 antag -61
COc1cccc(OC)c1OCCCNC1CCCC1	D3 antag -54.9
Oc1ccc(N=Nc2ccc3c(c2)OCCO3)c2ncccc12	GLP-1R inv ag inconclusive, D3 antag -66, GLP1R cytotox 10µM
COc1ccc(CNC(=O)CSc2cccc3cccnc23)cc1	none (no result: ClpP mod)
NCCC(=O)[N-][C@@H](Cc1cnc[nH]1)C(=O)O.[Zn]	none (no result: GLP-1R inv ag, ClpP mod, D3 antag, GLP-1R agonist, GLP1R cytotox)
Fc1ccc(C(c2nnnn2C2CCCC2)N2CCc3ccccc32)cc1 (stereo not drawn)	GLP-1R inv ag inconclusive, D3 antag inconclusive
CCC(C)C(NC(=O)c1ccccc1)C(=O)Nc1ccc(S(=O)(=O)Nc2cc(C)nc(C)n2)cc1 (stereo not drawn)	none
CCOC(=O)N1CCC(Nc2c(-c3ccc(C)cc3)c(=O)c2=O)CC1	none
CC(C)C(=O)Nc1ccc2c(c1)nc(CCN1CCN(c3ccccn3)CC1)n2C	DRD3 agonist 62 (no result: ClpP mod)
C(#CCN1CCC(Cc2ccccc2)CC1)COCCOCc1ccccc1	GLP-1R inv ag inconclusive
CCOc1cc(CNCC(C)C)c(Cl)cc1OCC(=O)Nc1ccccc1	GLP-1R inv ag 11µM (no result: ClpP mod)
CCOC(=O)c1c(CSc2ccccc2)n(C)c2cc(Br)c(OC)c(O)c12	GLP-1R inv ag inconclusive
COc1ccccc1OCC(=O)NCC1CCCN(C(=O)c2cccc(C)c2)C1 (stereo not drawn)	none
COc1ccc([C@H]2CC(=O)C=C(c3cccc(C(C)C)c3)C2)cc1	GLP-1R inv ag inconclusive, D3 antag -61
O=c1n(Cc2ccc(Cl)cc2)nc2n1-c1ccccc1OC2	none (no result: D3 antag)
CC(C)n1cc(/C=C2/NC(=O)N(c3cccc(Cl)c3)C2=O)c2ccccc21	none
Cc1ccc(S(=O)(=O)N2CCN(c3ccc(C(=O)N4CCOCC4)cc3[N+](=O)[O-])CC2)cc1	ClpP mod 28.2µM
OCCCN1CCN(CCOc2ccccc2-c2ccccc2)CC1	GLP-1R inv ag inconclusive, D3 antag inconclusive
O=C(Nc1ccc2c(c1)Cc1ccccc1-2)c1ccco1	D3 antag -98
O=C(NCCN1CCC(n2c(=O)[nH]c3ccccc32)CC1)C(c1ccccc1)c1ccccc1	GLP-1R inv ag inconclusive, D3 antag -78
C[C@@H]1C/C=C/C=C/C=C/C=C/[C@H](O[C@@H]2O[C@H](C)[C@@H](O)[C@H](N)[C@@H]2O)C[C@@H]2O[C@](O)(C[C@@H](O)C[C@H]3O[C@@H]3/C=C/C(=O)O1)C[C@H](O)[C@H]2C(=O)O	none (no result: GLP-1R inv ag, ClpP mod, D3 antag, GLP-1R agonist, GLP1R cytotox)
Cc1cccc(Nc2nc(N)nc(CCl)n2)c1C	GLP-1R inv ag 5µM (no result: ClpP mod)
Cc1ccc(OCC(=O)N(Cc2ccco2)C2CCS(=O)(=O)C2)cc1C (stereo not drawn)	none
CCOc1cc2[nH]c(=S)n(CCCC(=O)NCc3ccco3)c(=O)c2cc1OCC	none
Clc1ccc(OCCCN2CCc3ccccc3C2)c(Br)c1	GLP-1R inv ag inconclusive, D3 antag -105
CCOc1ccc(Nc2nc(Cc3nnc(SCC(=O)c4ccc(C)c(C)c4)o3)cs2)cc1	GLP-1R inv ag 11.2µM, GLP1R cytotox inconclusive
CCc1nn2c(=O)cc(COC(=O)c3ccc(NC(=O)CCc4ccccc4)cc3)nc2s1	ClpP mod inconclusive (no result: D3 antag, GLP-1R agonist)
O=C(Cc1ccc(Cl)cc1)Nc1cccc(S(=O)(=O)N2CCCCC2)c1	GLP-1R inv ag inconclusive
COc1cc(-c2nc(C(=O)NC3CCN(Cc4ccccc4)CC3)cc3c2[nH]c2ccccc23)cc(OC)c1OC	GLP-1R inv ag inconclusive, D3 antag -117, GLP1R cytotox inconclusive
OCCCNc1cc(-c2ccnc(Nc3cccc(Cl)c3)n2)ccn1	GLP-1R inv ag inconclusive
N#Cc1cc([N+](=O)[O-])cnc1Nc1ccccc1	GLP-1R agonist 8.9µM
CCOc1ccc(-c2nc(CSCC(=O)NCc3ccc(Cl)cc3)c(C)o2)cc1	DRD3 agonist 32.0 (no result: D3 antag, GLP-1R agonist)
CCCn1cnc2cc(NCc3ccc(OC)cc3OC)ccc21	ClpP mod inconclusive (no result: D3 antag, GLP-1R agonist)
CCOC(=O)c1nn(-c2ccccc2)c(C(=O)OCC)c1N	ClpP mod 2µM, GLP1R cytotox inconclusive
CCC(=O)NC(c1ccco1)c1cc(Cl)c2cccnc2c1O (stereo not drawn)	GLP-1R inv ag 7.08µM, D3 antag inconclusive, GLP1R cytotox inconclusive (no result: ClpP mod)
CCc1nc2n[nH]c(N)c2c2c1CSC(C)(C)C2	none
CC(C)CCNc1nc(-c2ccco2)c2c(c1C#N)CCCC2	GLP-1R inv ag inconclusive, ClpP mod 14.1µM
O=C1C=C(CO)OCC1=O	none (no result: GLP-1R inv ag, ClpP mod, D3 antag, DRD3 agonist, GLP1R cytotox)
COc1ccc(NC(=O)c2cc(C3CCCCN3S(=O)(=O)c3c(C)noc3C)on2)c(C)c1 (stereo not drawn)	GLP-1R inv ag inconclusive
Cc1ccccc1NC(=O)C(C)Sc1nnc(CN2CCCC2)n1Cc1ccccc1 (stereo not drawn)	GLP-1R inv ag inconclusive
CCOC(=O)c1c(CN2CCOCC2)oc2ccc(OC(C)=O)cc12	none
Cn1c(CN2CCOCC2)c(C#N)c2ccccc21	none
CCn1c(=O)[nH]c2ccccc2c1=O	D3 antag -56
COCCNc1oc(-c2ccc(COc3ccc(OC)cc3)o2)nc1C#N	ClpP mod inconclusive (no result: D3 antag, GLP-1R agonist)
O=C(NCCN1C(=O)S/C(=C\c2ccc(Cl)c([N+](=O)[O-])c2)C1=O)C1=COCCO1	GLP-1R inv ag inconclusive, D3 antag -55.2, GLP1R cytotox inconclusive (no result: ClpP mod)
O=C(COc1cccnc1[N+](=O)[O-])Nc1cccc(S(=O)(=O)N2CCOCC2)c1	none
COc1cccc(CNc2nc3cc(-c4cccc(Cl)c4)sc3c(=O)n2C)c1	ClpP mod 20µM
CCOc1ccccc1-c1cncc(NC)n1	none
Cc1cc(N2CCCCC2)n2nc(C)c(-c3ccccc3)c2n1	GLP-1R inv ag inconclusive
COc1cc(-c2nc3ccc(C)cn3c2NCc2ccccc2)ccc1-c1cccc(Cl)c1	GLP-1R inv ag 8.9µM
Oc1c(C(c2ccccn2)N2CCC(Cc3ccccc3)CC2)cc(Cl)c2cccnc12 (stereo not drawn)	D3 antag -111.9 (no result: ClpP mod)
COc1cc(CC(=O)O)c([N+](=O)[O-])cc1OC	none
COc1ccc2ccccc2c1C1NC(=O)c2ccccc2N1 (stereo not drawn)	GLP-1R inv ag inconclusive, ClpP mod 14µM, GLP1R cytotox inconclusive
CCOC(=O)C1CCCN(C(=O)c2cc3c(C)nc4ccccc4c3o2)C1 (stereo not drawn)	DRD3 agonist 38
CCCCCC(=O)Nc1cccc(S(=O)(=O)NC2=NCCC2)c1	ClpP mod 35µM
COc1ccc(Cc2nnc(Nc3ccc(C)cc3C)[nH]c2=O)cc1	GLP-1R inv ag inconclusive, D3 antag -61.0
Cc1onc(-c2c(Cl)cccc2Cl)c1C(=O)N1CCCc2ccccc21	GLP-1R inv ag inconclusive
COc1c(C)c2c(c(O)c1CC=C(C)CCC(=O)OCCN1CCOCC1)C(=O)OC2	none (no result: GLP-1R inv ag, ClpP mod, D3 antag, DRD3 agonist, GLP1R cytotox)
